From the supplement of paper PMC8975748
Structures can show the parent of a compound that is named as a salt.

These molecules were tested on Saccharomyces cerevisiae BY4741 SeMeCo community (assay: z-score of subpopulation abundance vs DMSO median, subpopulation auxotrophic for LU; higher = larger share of this subpopulation than in DMSO controls). Details: 10 µM; 24 h; SM minimal medium; subpopulation (auxotrophy): LU.
Method: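 Fluorescent four-plasmid SeMeCo (self-establishing metabolically cooperating S. cerevisiae BY4741 community; plasmids pH-mRuby2, pL-mWasabi, pU-eCFP, pM-TagRFP657) was grown 24 h in minimal SM medium with each Selleck FDA-approved drug at 10 µM in 384-well plates. Cells were fixed and imaged by high-content confocal microscopy. For each auxotrophic subpopulation (and the prototroph), a z-score gives the deviation from the DMSO vehicle-control population median.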

Row | Structure (SMILES) | z-score of subpopulation abundance
1 | CCCCCOc1ccc(-c2cc(-c3ccc(C(=O)N[C@H]4C[C@@H](O)[C@@H](O)NC(=O)[C@@H]5[C@@H](O)[C@@H](C)CN5C(=O)[C@H]([C@H](O)CC(N)=O)NC(=O)[C@H]([C@H](O)[C@@H](O)c5ccc(O)c(OS(=O)(=O)O)c5)NC(=O)[C@@H]5C[C@@H](O)CN5C(=O)[C@H]([C@@H](C)O)NC4=O)cc3)no2)cc1 [Micafungin Sodium] | 1.46
2 | CN1C2CCCC1CC(NC(=O)c1nn(C)c3ccccc13)C2 (stereo not given) [Granisetron HCl] | -0.06
3 | C=C[C@H]1CN2CC[C@H]1C[C@H]2[C@H](O)c1ccnc2ccc(OC)cc12 [Quinine HCl Dihydrate] | -0.08
4 | CCOc1ccc2nc3cc(N)ccc3c(N)c2c1 [Ethacridine lactate monohydrate] | -7.71
5 | OCCOCCN1CCN(C2=Nc3ccccc3Sc3ccccc32)CC1 [Quetiapine Fumarate] | -0.19
6 | O=C(Cn1ccnc1[N+](=O)[O-])NCc1ccccc1 [Benznidazole] | -0.43
7 | COc1cc(N)c(Cl)cc1C(=O)NC1CCN(CCCOc2ccc(F)cc2)CC1OC (stereo not given) [Cisapride] | -0.54
8 | Cc1cccc(C)c1NC(=O)C1CCCCN1C (stereo not given) [Mepivacaine HCl] | 0.44
9 | CC[C@@]1(O)C(=O)OCc2c1cc1n(c2=O)Cc2cc3cc(O)ccc3nc2-1 [(S)-10-Hydroxycamptothecin] | -0.98
10 | COc1cc2c(cc1OC)[C@@H]1Cc3ccc(OC)c(OC)c3CN1CC2 [Rotundine] | 0.16
11 | COc1ccc2cc([C@H](C)C(=O)O)ccc2c1 [Naproxen Sodium] | -0.46
12 | CC(=O)Oc1ccccc1C(=O)O [Aspirin] | 0.01
13 | OCCN(CCO)c1nc(N2CCCCC2)c2nc(N(CCO)CCO)nc(N3CCCCC3)c2n1 [Dipyridamole] | -7.03
14 | CCCCCCCCc1ccc(CCC(N)(CO)CO)cc1 [Fingolimod] | -0.72
15 | CC1(C)[C@H](C(=O)O)N2C(=O)C[C@H]2S1(=O)=O [Sulbactam] | -0.53
16 | C#C[C@]1(O)CC[C@H]2[C@@H]3CCc4cc(OC5CCCC5)ccc4[C@H]3CC[C@@]21C [Quinestrol] | 1.93
17 | CC(C)N1CCN(c2ccc(OCC3COC(Cn4cncn4)(c4ccc(Cl)cc4Cl)O3)cc2)CC1 (stereo not given) [Terconazole] | -0.65
18 | CC(NCCC(c1ccccc1)c1ccccc1)c1ccccc1 (stereo not given) [Fendiline hydrochloride] | -0.77
19 | CCC(C)(C)C(=O)O[C@H]1C[C@@H](C)C=C2C=C[C@H](C)[C@H](CC[C@@H]3C[C@@H](O)CC(=O)O3)[C@H]21 [Simvastatin] | 1.71
20 | CC1CCc2c(N3CCC(O)CC3)c(F)cc3c(=O)c(C(=O)O)cn1c23 (stereo not given) [Nadifloxacin] | 0.62

Row | Structure (SMILES) | z-score of subpopulation abundance
21 | CN(C)C(=O)COC(=O)Cc1ccc(OC(=O)c2ccc(NC(=N)N)cc2)cc1 [Camostat Mesilate] | -0.08
22 | C#CCN[C@@H]1CCc2ccccc21 [Rasagiline Mesylate] | 0.5
23 | CCCc1nc(C)c2c(=O)nc(-c3cc(S(=O)(=O)N4CCN(CC)CC4)ccc3OCC)[nH]n12 [Vardenafil HCl Trihydrate] | 0.67
24 | CCCCOc1cc(C(=O)OCCN(CC)CC)ccc1N [Oxybuprocaine HCl] | -0.72
25 | CC(C)n1c(/C=C/C(O)CC(O)CC(=O)O)c(-c2ccc(F)cc2)c2ccccc21 (stereo not given) [Fluvastatin Sodium] | 1.08
26 | COC(=O)C1=C(C)NC(C)=C(C(=O)OC(C)C)C1c1cccc2nonc12 (stereo not given) [Isradipine] | 0.62
27 | O=C(O)CCCCCCCC(=O)O [Azelaic acid] | 1.26
28 | CCn1cc(C(=O)O)c(=O)c2cc(F)c(N3CCN(C)CC3)cc21 [Pefloxacin Mesylate Dihydrate] | -0.04
29 | CC(C)[C@H](N)C(=O)OCC(CO)OCn1cnc2c(=O)[nH]c(N)nc21 (stereo not given in full) [Valganciclovir HCl] | -0.94
30 | C[C@]12CC[C@@H]3c4ccc(OC(=O)c5ccccc5)cc4CC[C@H]3[C@@H]1CC[C@@H]2O [Estradiol Benzoate] | -0.68
31 | CC[C@@H]([C@H](C)O)n1ncn(-c2ccc(N3CCN(c4ccc(OC[C@@H]5CO[C@@](Cn6cncn6)(c6ccc(F)cc6F)C5)cc4)CC3)cc2)c1=O [Posaconazole] | 3.33
32 | COc1ccccc1OCC(O)CN1CCN(CC(=O)Nc2c(C)cccc2C)CC1 (stereo not given) [Ranolazine 2HCl] | 0.35
33 | CS(=O)(=O)c1ccc([C@@H](O)[C@@H](CO)NC(=O)C(Cl)Cl)cc1 [Thiamphenicol] | 0.67
34 | CO[C@H]1C[C@@H]2CC[C@@H](C)[C@@](O)(O2)C(=O)C(=O)N2CCCC[C@H]2C(=O)O[C@H]([C@H](C)C[C@@H]2CC[C@@H](O)[C@H](OC)C2)CC(=O)[C@H](C)/C=C(\C)[C@@H](O)[C@@H](OC)C(=O)[C@H](C)C[C@H](C)/C=C/C=C/C=C/1C [Rapamycin (Sirolimus)] | 3.56
35 | CN(C)CCC=C1c2ccccc2CCc2ccccc21 [Amitriptyline HCl] | -1.69
36 | CC[C@H]1OC(=O)[C@H](C)[C@@H](O[C@H]2C[C@@](C)(OC)[C@@H](O)[C@H](C)O2)[C@H](C)[C@@H](O[C@@H]2O[C@H](C)C[C@H](N(C)C)[C@H]2O)[C@](C)(O)C[C@@H](C)CN[C@H](C)[C@@H](O)[C@]1(C)O [Azathramycin] | -0.39
37 | CN1C(C(=O)Nc2ccccn2)=C(O)c2ccccc2S1(=O)=O [Piroxicam] | -0.71
38 | CCC[S+]([O-])c1ccc2[nH]c(NC(=O)OC)nc2c1 (stereo not given) [Albendazole Oxide] | -0.51
39 | C[C@H](Nc1ncnc2nc[nH]c12)c1cc2cccc(Cl)c2c(=O)n1-c1ccccc1 [Duvelisib (IPI-145, INK1197)] | 1.28
40 | CCCOc1ccc2[nH]c(NC(=O)OC)nc2c1 [Oxibendazole] | 1.03
